Pf Dd2 growth: Plasmodium falciparum Dd2 growth inhibition; P. falciparum Dd2 growth, SYBR Green, 72 h; Potency, µM (doses to about 28.9 µM), inactives show at the highest dose activity, negative = inhibition, actives largely listed as inhibitors; actives 4.3% (n = 120,000); AID 1347417; active = well fitted inhibition curve with a large enough effect;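 note: plate controls were DMSO vehicle for no effect and reference drug for full effect; nearly all actives have a fitted effect of over 65% in size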
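Readout: SYBR Green fluorescence, 485 nm excitation, 535 nm emission, after ~16 h lysis at 37C. Before that, Dd2-infected red cells (2.5% hematocrit) grew 72 h with compound, 29 uM top final concentration.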
Starred values were filed as active, the others as inactive; [ ] = another dose, or the depositor's remark. This excerpt belongs to a sample that is enriched for hits. Potency is the fitted concentration of half-maximal effect.

Screening O=C(Cn1cnc2onc(-c3ccc(Cl)cc3)c2c1=O)Nc1ccc(F)cc1 returned Pf Dd2 growth -22%.
`COc1ccc(-n2nc(C3CCCN(C(=O)c4ccc(C)cc4)C3)[nH]c2=O)cc1` (stereo not drawn) gave Pf Dd2 growth inactive.
`O=C(Nc1cccc(F)c1)N1CCOc2ccc(CN3CCc4ccccc4C3)cc2C1` gave Pf Dd2 growth 2µM*.
Screening CCOCCN1C(=O)COC[C@@H]1[C@H](O)c1ccc(NC(=O)C2CC2)cc1 returned Pf Dd2 growth -16%[44.1 µM].
`COc1cccc(-c2[nH]ncc2CN)c1` gave Pf Dd2 growth 3%.
`CCCN1CCN(c2cc3c(cc2F)c(=O)c(S(=O)(=O)c2ccc(CC)cc2)cn3CC)CC1` gave Pf Dd2 growth 10µM*.
CNC(=O)N1CCC(C2CCN(C(=O)CCc3ccc(OC)cc3)C2)CC1 (stereo not drawn) was read as Pf Dd2 growth -6%.
CN1CCCn2nc(C(=O)NC34CC5CC(CC(C5)C3)C4)cc2C1 was read as Pf Dd2 growth -13%.
`O=C1NC2(CCCN(C(=O)c3ccc4c(c3)OCO4)C2)Oc2ccccc21` (stereo not drawn) gave Pf Dd2 growth 36%.
For Cc1noc(C)c1S(=O)(=O)N1CCCOCCNC(=O)[C@@H]2CCCC[C@@H]21 the results were Pf Dd2 growth 1%.
`Cc1ccc(CN2C(=O)NC3(CCCN(C(=O)c4cccc(Cl)c4)C3)C2=O)cc1` (stereo not drawn) gave Pf Dd2 growth inactive.
`Cc1ccc(NC(=O)N2CCCC(c3noc(COc4ccccc4F)n3)C2)c(C)c1` (stereo not drawn) gave Pf Dd2 growth -15%.
Screening N#Cc1cccc(CN2Cc3[nH]cnc3C[C@H]2c2nc(-c3ccccc3)no2)c1 returned Pf Dd2 growth -20%[44.1 µM].
For CCCOc1ccc(-c2nc3ccc(-c4ccc(OC)c(OC)c4OC)cc3o2)cc1 the results were Pf Dd2 growth 10µM*.
Cc1ccc2nc(NC(=O)C3CC(=O)N(c4n[nH]c5ccccc45)C3)sc2c1 (stereo not drawn) was read as Pf Dd2 growth inactive.
For COc1cccc(CN2CCCN(Cc3ccncc3)C(c3ccccc3)CC(=O)NCC2)c1 (stereo not drawn) the results were Pf Dd2 growth 1.4µM*.
`O=C1CC(c2ccccc2)N(Cc2ccc3[nH]ccc3c2)CCCCCN1` (stereo not drawn) gave Pf Dd2 growth 7.9µM*.
Screening CCn1c(C2CCN(C(=O)CCNC(=O)c3ccc(F)cc3)CC2)n[nH]c1=O returned Pf Dd2 growth -24%.
`COC(=O)[C@@H]1Cc2c([nH]c3ccccc23)[C@H]2C[C@@H](NCCNC(C)=O)C[C@@H](c3ccc(C(C)C)cc3)N21` gave Pf Dd2 growth -21%.
Screening COc1cccc(-c2cnc([C@@H]3COCCN3Cc3ccccc3)[nH]2)c1 returned Pf Dd2 growth 11µM*.
Cn1ccnc1CN1CCOC[C@H](Oc2ccccc2)C1 was read as Pf Dd2 growth -26%[44.1 µM].
`COC[C@H]1CCCN1Cc1nc(C2(O)CCN(C)CC2)cs1` gave Pf Dd2 growth -18%[44.1 µM].
Screening COc1ccc(C(=O)N2[C@@H]3CC[C@H]2CC(NC(=O)c2ccncc2)C3)cc1F (stereo partly drawn) returned Pf Dd2 growth 5%.
For COC(=O)[C@@H]1Cc2c([nH]c3ccccc23)[C@H]2C[C@@H](NCCO)C[C@@H](c3ccc(F)cc3)N21 the results were Pf Dd2 growth inactive.
`Cc1ccc(NC(=O)c2cc(S(=O)(=O)N3CCCC3)c[nH]2)c(C)c1` gave Pf Dd2 growth inactive.
`O=C(CCc1nnn2c1CNCC2)NC1CC1` gave Pf Dd2 growth -6%.
`Cc1ccc2c(c1)N1C(=O)OC[C@@H]1CCN(C1CCOCC1)C2` gave Pf Dd2 growth 12%[44.1 µM].
For O=C(Nc1ccc([C@@H](O)[C@H]2COCC(=O)N2Cc2ccccn2)cc1)C1CCCC1 the results were Pf Dd2 growth 1%[44.1 µM].
`COCCN1C(=O)CC[C@]2(C(=O)NCc3ccc(F)c(Cl)c3)CCCC[C@@H]12` gave Pf Dd2 growth -23%.
Screening COC(=O)c1ccc(NC(=O)CSc2cn(CC(=O)N3CCCCC3)c3ccccc23)cc1 returned Pf Dd2 growth -9%.
Screening COc1ccc(C(=O)N2CCCCCCNC(=O)[C@@H]3CCCC[C@@H]32)c(OC)n1 returned Pf Dd2 growth -13%.
FC(F)(F)Oc1ccc(Nc2cnc3ccc(N4CCOCC4)nn23)cc1 was read as Pf Dd2 growth 11µM*.
`O=C1NCN(Cc2ccc(Cl)cc2)C12CCN([S+](=O)([O-])c1cccc(C(F)(F)F)c1)CC2` gave Pf Dd2 growth 15%.
`Cc1cnc(C(=O)N2CCC(c3nc(CCOc4ccc(F)cc4)no3)C2)cn1` (stereo not drawn) gave Pf Dd2 growth inactive.
COC1C(=O)N(C2CCN(C(=O)c3sc(C)nc3C)CC2)C12CCOCC2 (stereo not drawn) was read as Pf Dd2 growth -5%.
Screening O[C@H]1[C@H](NCc2ccccn2)[C@H]2CO[C@H](O2)[C@@H]1N1CCC(Cc2ccccc2)CC1 returned Pf Dd2 growth -19%[44.1 µM].
For COC(=O)c1ccc2nc(C[C@@H]3C[C@@H](C(C)C)[C@H](CNC(=O)c4cnccn4)C=C3C)[nH]c2c1 the results were Pf Dd2 growth -5%.

Screening data deposited in PubChem by National Center for Advancing Translational Sciences (NCATS).
